Results on 96 molecules are retold here after PubChem BioAssay AID1628 (Sanford-Burnham Center for Chemical Genomics, 2009).

The whole screen tested about 190,000 compounds, of which about 930 (0.49%) were called active.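 How the source made its calls: active means z-score of insulin promoter reporter brightness in nuclei below -3 at 5 µM, with at least 500 cells counted; inconclusive means wells with under 500 cells, flagged as toxic or sparse; inactive means the rest.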 The list shows a part of the results. Results with a measured potency or affinity are listed apart.

The experiment in a line: insulin promoter down-regulators in MIN6 cells, imaging, high-content screening, mouse beta cells (AID 1628). Conditions: MIN6 insulin promoter GFP reporter, at 5 µM, active compounds read low.
As for `CC(C)Cn1c(=O)c2c(nc3n2CCCN3CCc2ccccc2)n(C)c1=O`, the z-score is -4.13 (active).

Regarding `O=C(NCCc1ccc(Cl)cc1)c1cccs1`, the z-score is 1.56 (inactive).

For `COc1ccccc1NS(=O)(=O)c1cc([N+](=O)[O-])ccc1N/N=C/c1sc(N2CCOCC2)nc1-c1ccccc1`, the z-score was 4.89 (inactive).

For the molecule `Fc1ccc(C2CC(c3ccco3)=NN2c2ccccc2)cc1` (stereo unspecified), the z-score was 3.51 (inactive).

With `CCc1cccc2cc3c(N)c(C(=O)Nc4ccc(S(=O)(=O)N5CCCC5)cc4)sc3nc12`, the z-score is 8.59 (inactive).

`N#C/C(=C/c1ccc(N2CCCCCC2)o1)c1cccc(F)c1`: the z-score is 15.9 (inactive).

Consider `CC(C)NC(=O)NC(=O)COC(=O)c1cccc(S(=O)(=O)N2CCCCC2)c1`, for which the z-score was 4.62 (inactive).

As for `CCN(CC)C(=O)Oc1cc(=O)n(C)c2ccccc12`, the z-score was -3.24 (active).

Turning to `O=c1[nH]c2ccccc2c(O)c1O`, the z-score was -0.06 (inactive).

Consider `CC(=Nc1ccc(C)cc1C)c1sc2ccccc2c1O`, for which the z-score is 3.96 (inactive).

Regarding `CCCS(=O)(=O)N1CCN(Cc2ccccc2[N+](=O)[O-])CC1`, the z-score is -3.06 (active).

On to `Cc1ccc2[nH]c(-c3ccccc3)c(CN(C)C)c(=O)c2c1`, for which the z-score is 4.17 (inactive).

Take `CC(C)C[C@@H]1NC(=O)[C@H](C(C)C)NC(=O)c2cc([N+](=O)[O-])cc(I)c2NCC[C@@H](C(N)=O)NC1=O`: the z-score was -5.69 (active).

As for `Oc1c(/C=C/C=C/C=Nc2ccccc2)sc(=S)n1Cc1ccccc1`, the z-score was 3.27 (inactive).

With `N#CCc1nc(CSc2nc3ccccc3s2)cs1`, the z-score was 4.03 (inactive).

`CCc1nc(Nc2ccc(N3CCN(C(C)=O)CC3)cc2)c2oc3ccccc3c2n1`: the z-score was -4.54 (active).

With `COc1ccc(CC(=S)N2CCOCC2)cc1`, the z-score was -4.87 (active).

`CCCN1C=CC(=CC=C(C#N)C#N)C=C1`: the z-score was 4.99 (inactive).

As for `CN(C)c1ccc(/C=N/NC(=O)CN(c2ccccc2Cl)S(C)(=O)=O)cc1Br`, the z-score is 3.57 (inactive).

With `CCOC(=O)c1sc(NC(=O)c2sccc2C)cc1C`, the z-score was 3.1 (inactive).

For the molecule `Cc1ccc(S(=O)(=O)NC(N)=NCCc2ccc(Cl)cc2)cc1`, the z-score is -4.29 (active).

Take `Cc1cccc(OCCNc2nc3c(c(=O)n(C)c(=O)n3C)n2C)c1`: the z-score is 4.22 (inactive).

Regarding `CC1(C)Cc2c(c(N3CCOCC3)nc3sc4c(NCc5ccco5)nnnc4c23)CS1`, the z-score is -6.38 (active).

On to `O=C(OCC(=O)N1CCN(C(=O)c2ccco2)CC1)c1ccccc1OCc1ccccc1`, for which the z-score was 11.8 (inactive).

`CCOC(=O)c1ccccc1NC(=O)c1ccc2c(=O)n3c(nc2c1)CCCCC3`: the z-score is -3.69 (active).

`CCNc1c(N)c(=O)oc2ccccc12`: the z-score was -0.02 (inactive).

Regarding `O=C(COc1ccccc1)N1CCN=C1c1ccccc1`, the z-score is 3.07 (inactive).

With `CCc1cc2c(CN3CCN(CCO)CC3)cc(=O)oc2cc1O`, the z-score is 3.59 (inactive).

`CCCCn1c(CCC(=O)O)nc2cc(S(=O)(=O)N(C)C)ccc21`: the z-score was -3.06 (active).

With `CC(C)(C)c1cc(CCC(=O)NNC(=S)NC(=O)c2ccccc2)cc(C(C)(C)C)c1O`, the z-score was -4.33 (active).

Take `COc1ccc(/C=C2/SC(=O)N(CCNC(=O)C3CCCN3C(=O)c3cccs3)C2=O)cc1` (stereo unspecified): the z-score is -4.56 (active).

`CCCN1C(=O)c2cccc3c(N4CCCCC4)ccc(c23)C1=O`: the z-score is 3.75 (inactive).

With `CCOC(=O)N1CCC(N2Cc3cccc(C(=O)N4CCN(c5cccc(C)c5C)CC4)c3C2=O)CC1`, the z-score was 2.62 (inactive).

With `C=C(C)Cn1c(CCCNC(=O)CC)nc2ccccc21`, the z-score was 0.76 (inactive).

`CCN(CC)c1ccc(/C=C(\C#N)C(=O)c2ccc(Br)cc2)cc1`: the z-score is 3.66 (inactive).

Take `Cc1nc2ccc(S(=O)(=O)NC(C(=O)N3CCC(C)CC3)C(C)C)cc2s1` (stereo unspecified): the z-score is -4.34 (active).

Regarding `CC(C)C(c1nnnn1C1CCCC1)N1CCOCC1` (stereo unspecified), the z-score is 3.02 (inactive).

For the molecule `O=C(NNC(=O)c1cccnc1)NC12CC3CC(CC(C3)C1)C2`, the z-score was -3.86 (active).

As for `CCNc1c2c3c(cccc3n(C)c1=O)C(=O)c1ccccc1-2`, the z-score was 15.6 (inactive).

On to `Cc1cccc(NC(=O)CCNS(=O)(=O)c2cccc3nonc23)c1`, for which the z-score was 0.73 (inactive).

For `Cc1oc(C)c2c(=O)ccc3c(c12)OC(N)=C(C#N)C3c1ccc(F)cc1` (stereo unspecified), the z-score was 3.56 (inactive).

On to `CCC(C)(C)n1nnnc1C(c1ccccc1)N1CCN(C2CCCC2)CC1` (stereo unspecified), for which the z-score is -4.27 (active).

Take `COc1ccc(CCNc2ncnc3[nH]ncc23)cc1OC`: the z-score was -7.54 (active).

`O=C(/C=C/c1cn(CC(O)CN2CCCCCC2)c2ccccc12)c1cccs1` (stereo unspecified): the z-score is 5.06 (inactive).

As to `O=c1[nH]c(/C(Cl)=C/c2cccc(F)c2)nc2cc(C(F)(F)F)ccc12`, the z-score is -4.9 (active).

For `COc1ccc(N=c2oc3c(OC)cccc3cc2C(=O)NCc2ccco2)c(OC)c1`, the z-score is -3.31 (active).

`CCOC(=O)c1sc2cc([N+](=O)[O-])cc(SCC(C)C)c2c1N`: the z-score is 13.9 (inactive).

With `CCCCOc1ccc(-c2cc(C(F)(F)F)c(C#N)c(SCC(=O)O)n2)cc1`, the z-score is 4.82 (inactive).

As to `CCOC(=O)c1c(NC(=O)c2nn(CC)cc2Br)c(C#N)cn1-c1ccccc1`, the z-score was -3.62 (active).

For `C=C(C)Cn1c(=S)[nH]c2ccccc2c1=O`, the z-score is -6.61 (active).

For `Cc1ccc(C)c(N=Nc2ccc(O)c3ncccc23)c1`, the z-score was -4.77 (active).

On to `O=C(c1ccco1)N(Cc1ccccc1)c1cccc([N+](=O)[O-])c1`, for which the z-score is 2.28 (inactive).

As for `Brc1ccc(Oc2nsnc2N2CCOCC2)cc1`, the z-score is 3.88 (inactive).

In the case of `N#Cc1c(-c2ccco2)cc(C2CC2)nc1SCC(=O)c1ccccc1`, the z-score is 5.22 (inactive).

`CCNc1ccc2noc3c2c1C(=O)c1ccccc1-3`: the z-score was 4.91 (inactive).

Consider `CCOC(=O)c1cc(C#N)c(SCC(=O)c2cc(C#N)c(SC)nc2C)nc1C`, for which the z-score was -4.9 (active).

For `CCCN1C(=O)S/C(=C\c2ccc(N3CCOCC3)o2)C1=O`, the z-score was 9.56 (inactive).

Take `Nc1c(C(=O)NCCc2ccccc2)sc2nc(N3CCOCC3)c3c(c12)CCCC3`: the z-score is -3.11 (active).

For `Cc1ccccc1NC(=O)c1cc(C(=O)c2cc(Cl)ccc2O)cn(-c2ccccc2C)c1=O`, the z-score is -3.14 (active).

With `C/C(=N/Nc1nc(-c2ccccc2)cc(-c2ccccc2)n1)c1ccc(N)cc1`, the z-score was -3.67 (active).

As to `N#C/C(=C/c1ccc(O)c([N+](=O)[O-])c1)C(=O)Nc1ccccc1`, the z-score was 1.31 (inactive).

For `COc1ccc(CNC(=O)CN2CCC(C(=O)c3ccc(OC)cc3)CC2)cc1`, the z-score was 1.22 (inactive).

As for `CCOc1cc(/C=N/Nc2nc3ccccc3[nH]2)cc(Br)c1OCC(=O)N(C)C`, the z-score is -3.72 (active).

In the case of `CC(=O)Nc1ccc2nc(NC(=O)COc3cccc(C)c3)sc2c1`, the z-score was 1.98 (inactive).

On to `O=C(NN=C1CCN(Cc2ccccc2)CC1)c1cccc(S(=O)(=O)Nc2ccccc2Cl)c1`, for which the z-score was 3.03 (inactive).

For `CCO[C@@H]1OC(C(=O)Nc2ccccc2)=C[C@H](c2ccc(C(F)(F)F)cc2)[C@H]1CCCO`, the z-score is -3.04 (active).

Turning to `COc1ccccc1NC(=O)CSc1nc2c(sc3ccccc32)c(=O)n1CCN(C)C`, the z-score was 2.23 (inactive).

Regarding `C/C(=N\NC(=O)c1cc(-c2cccs2)nc2ccccc12)c1ccccn1`, the z-score is -6.25 (active).

With `Cc1oc(C)c2c(=O)ccc3c(c12)OC(N)=C(C#N)C3c1ccccc1` (stereo unspecified), the z-score was 6.6 (inactive).

Regarding `COC1=CCC2([N+](=O)[O-])CN(CCO)CC1([N+](=O)[O-])C2` (stereo unspecified), the z-score is 3.03 (inactive).

Regarding `CCOC(=O)C1CCCN(CC(=O)Nc2c(C(=O)OC)[nH]c3ccc(C)cc23)C1` (stereo unspecified), the z-score was -3.29 (active).

Turning to `CC(=O)OC(C(=O)NCc1ccc(F)cc1)c1ccccn1` (stereo unspecified), the z-score is 3.91 (inactive).

`CC(=O)C1=C(C)NC(SCC(=O)c2ccc(Cl)c(Cl)c2)=C(C#N)C1c1ccco1` (stereo unspecified): the z-score was 3.16 (inactive).

`CC(=O)OCCCN1C(=O)c2ccc(Br)cc2C1=O`: the z-score was 1.19 (inactive).

Consider `CN1c2ccccc2N(C)C1c1c(O)ccc2ccccc12`, for which the z-score was 1 (inactive).

`CCOc1ccc(NC(=O)Cn2c(=O)oc3ccccc32)cc1`: the z-score is 3.64 (inactive).

With `COc1ccc2cc3cc(C(=O)NCc4ccccn4)oc3nc2c1`, the z-score is 3.32 (inactive).

`COc1ccc(N(C(=O)Cc2cccs2)C2C=CS(=O)(=O)C2)cc1` (stereo unspecified): the z-score was 3.14 (inactive).

Consider `CN(C)CCOCCOc1ccccc1-c1ccccc1`, for which the z-score was 4.97 (inactive).

Consider `Cc1cccc(Nc2nc(N)nc(CN3CCN(c4ccccc4)CC3)n2)c1`, for which the z-score is -1.36 (inactive).

Take `CCNC(=S)NS(=O)(=O)c1ccc(Cl)cc1`: the z-score is -3.8 (active).

As for `COC(=O)c1sccc1NC(=O)c1cc(OC)c(OC)c(OC)c1`, the z-score is 3.71 (inactive).

For the molecule `O=C1C=C(Nc2ccc(O)cc2)CC(c2ccco2)C1` (stereo unspecified), the z-score is 6.78 (inactive).

With `CCOC(=O)c1nn(-c2ccc(Cl)cc2Cl)c(=N)c(C#N)c1C`, the z-score is 10.8 (inactive).

Turning to `Cc1ccc(Nc2cc(C)nn2-c2nc(C)cc(=O)[nH]2)cc1`, the z-score was -3.51 (active).

Turning to `CCOC(=O)CC1C(=O)NCCN1c1nc2c(C)cccn2c(=O)c1/C=C1\SC(=S)N(C(C)CC)C1=O` (stereo unspecified), the z-score was 9.72 (inactive).

On to `CC(C)CC(=O)c1c[nH]c(C(=O)NCCc2ccccn2)c1`, for which the z-score was -3.63 (active).

On to `COc1cc(/C=C/C(=O)c2ccccc2O)cc(OC)c1OC`, for which the z-score was -0.68 (inactive).

Consider `COc1ccc(NC(=S)N(CCCN2CCOCC2)C(C)c2cc3cccc(OC)c3o2)cc1` (stereo unspecified), for which the z-score is 2.54 (inactive).

For `CCOC(=O)c1ccc(NC(=O)COc2ccc(S(=O)(=O)NC(C)CC)cc2)cc1` (stereo unspecified), the z-score was 3.08 (inactive).

As for `O=C1/C(=C/c2c[nH]c3ccccc23)CCC/C1=C\c1c[nH]c2ccccc12`, the z-score is 4.59 (inactive).

For the molecule `CCOC(=O)CC1C(=O)NCCN1c1nc2c(C)cccn2c(=O)c1/C=C1\SC(=S)N(CC(C)C)C1=O` (stereo unspecified), the z-score was 16.9 (inactive).

With `O=C(/C=C/c1cccs1)N1CCOCC1`, the z-score is -5.7 (active).

Consider `Cc1cc(C(=O)CSc2nnnn2-c2ccccc2)c(C)n1CC1CCCO1` (stereo unspecified), for which the z-score is -1.4 (inactive).

As to `CCOC(=O)c1sc(NCCNc2nc(C)c(C(=O)OCC)s2)nc1C`, the z-score was -0.64 (inactive).

`CCCCN(C)CC(O)Cn1cc(/C=C/C(=O)c2cccs2)c2ccccc21` (stereo unspecified): the z-score was 4.79 (inactive).
